# For some assays here: Results with a measured potency or affinity are listed apart.
# Assays:
# Design in all cases: scale not given: direction of the effect not stated beside the values
# [1] = biological target: Protein translocase subunit SecA (Escherichia coli (strain K12)) (UniProt P10408); test: Assay to Identify E. coli SecA ATPase Inhibitors; type: functional; details: 30 µM
# [2] = biological target: T1, Ubiquitin-activating enzyme e1, putative (Leishmania donovani (strain BPK282A1)) (UniProt E9BSI1); test: Leishmania donovani Ubiquitin Activating Enzyme (LdE1); type: functional; details: 30 µM
# T1 sequence (whole entry): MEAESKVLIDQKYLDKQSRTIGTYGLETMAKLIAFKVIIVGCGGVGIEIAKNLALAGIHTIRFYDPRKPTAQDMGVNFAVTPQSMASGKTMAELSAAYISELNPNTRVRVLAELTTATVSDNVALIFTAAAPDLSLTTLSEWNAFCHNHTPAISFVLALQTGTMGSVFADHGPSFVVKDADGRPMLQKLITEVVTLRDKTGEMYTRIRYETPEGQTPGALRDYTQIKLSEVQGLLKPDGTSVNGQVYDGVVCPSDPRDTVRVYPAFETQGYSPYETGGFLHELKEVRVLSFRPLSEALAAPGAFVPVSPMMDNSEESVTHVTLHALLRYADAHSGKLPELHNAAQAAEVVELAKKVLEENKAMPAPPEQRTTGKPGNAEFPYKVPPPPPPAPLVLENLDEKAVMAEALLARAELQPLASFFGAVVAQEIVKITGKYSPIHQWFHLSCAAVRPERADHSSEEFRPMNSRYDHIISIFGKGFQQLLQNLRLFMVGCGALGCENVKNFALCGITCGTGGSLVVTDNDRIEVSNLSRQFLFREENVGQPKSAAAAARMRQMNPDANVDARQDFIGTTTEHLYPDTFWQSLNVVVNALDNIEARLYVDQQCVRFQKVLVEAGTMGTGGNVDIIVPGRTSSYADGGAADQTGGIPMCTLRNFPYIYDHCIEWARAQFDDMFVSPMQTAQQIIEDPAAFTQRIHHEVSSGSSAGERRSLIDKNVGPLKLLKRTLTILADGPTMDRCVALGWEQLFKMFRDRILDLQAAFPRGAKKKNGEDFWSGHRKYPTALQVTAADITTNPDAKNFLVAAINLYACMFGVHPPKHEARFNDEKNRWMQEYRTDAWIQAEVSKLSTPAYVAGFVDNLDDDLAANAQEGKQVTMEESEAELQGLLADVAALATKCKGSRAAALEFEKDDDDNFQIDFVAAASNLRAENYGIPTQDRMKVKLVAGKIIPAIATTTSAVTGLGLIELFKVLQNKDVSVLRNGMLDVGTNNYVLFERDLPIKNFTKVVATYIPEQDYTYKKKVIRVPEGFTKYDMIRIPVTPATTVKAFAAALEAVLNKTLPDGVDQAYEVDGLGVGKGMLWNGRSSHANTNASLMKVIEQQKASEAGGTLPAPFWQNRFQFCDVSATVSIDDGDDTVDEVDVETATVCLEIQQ
# [3] = biological target: AMP-activated protein kinase, AMPK (Homo sapiens) (UniProt P54646+O43741+P54619+Q9UGJ0+Q9Y478+Q13131+Q9UGI9); test: AMP-dependent Kinase enzyme assay. An in vitro enzyme assay that detects ADP turnover that is directly proportional to AMPK activity. This uses naive AMPK that is activated during the assay with MK-8722; type: functional; details: 30 µM
# [4] = biological target: Sialic acid-binding Ig-like lectin 9 (Homo sapiens) (UniProt Q9Y336); test: Hs-Siglec9 ALPHAscreen SOP 20170721; details: 10 µM
# Sialic acid-binding Ig-like lectin 9 (Homo sapiens), sequence (Q9Y336 whole entry): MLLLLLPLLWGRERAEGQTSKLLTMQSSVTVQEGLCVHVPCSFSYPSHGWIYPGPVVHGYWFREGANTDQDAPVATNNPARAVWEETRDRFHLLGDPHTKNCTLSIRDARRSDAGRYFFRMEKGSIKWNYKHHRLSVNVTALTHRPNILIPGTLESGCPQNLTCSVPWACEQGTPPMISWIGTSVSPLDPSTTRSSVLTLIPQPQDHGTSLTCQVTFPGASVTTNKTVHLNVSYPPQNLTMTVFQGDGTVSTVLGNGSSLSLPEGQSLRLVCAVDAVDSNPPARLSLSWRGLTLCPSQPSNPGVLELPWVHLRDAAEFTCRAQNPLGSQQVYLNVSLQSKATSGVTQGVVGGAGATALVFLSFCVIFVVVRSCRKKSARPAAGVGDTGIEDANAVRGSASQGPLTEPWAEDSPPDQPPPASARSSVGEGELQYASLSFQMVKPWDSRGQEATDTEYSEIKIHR
# Trypanosoma cruzi = test: Trypanosoma cruzi phosphomannomutase and mannose-1-phosphate guanylyltransferase assay; type: functional; details: 10 µM
# [5] = biological target: T2, Arginase-2, mitochondrial (Homo sapiens) (UniProt P78540); test: in vitro enzyme assay to detect the production of urea directly proportional to the activity of Arginase II; type: functional; details: 33.3 µM; note: in the data most compounds retested in dose-response had high values
# T2 sequence (whole entry): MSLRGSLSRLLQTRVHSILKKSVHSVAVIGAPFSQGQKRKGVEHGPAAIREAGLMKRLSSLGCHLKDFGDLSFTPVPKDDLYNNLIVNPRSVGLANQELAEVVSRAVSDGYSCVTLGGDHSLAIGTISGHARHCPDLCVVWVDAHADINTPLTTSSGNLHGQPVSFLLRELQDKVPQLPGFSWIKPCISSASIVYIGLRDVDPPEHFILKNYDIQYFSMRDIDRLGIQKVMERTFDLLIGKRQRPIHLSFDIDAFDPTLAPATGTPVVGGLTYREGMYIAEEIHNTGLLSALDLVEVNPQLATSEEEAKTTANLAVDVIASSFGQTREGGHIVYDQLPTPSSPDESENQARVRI
# [6] = biological target: T3, Proteasome subunit beta (Trypanosoma cruzi) (UniProt O96673); test: Trypanosoma cruzi proteasome chymotrypsin-like activity (TcProtChymo) assay.; note: in the data most compounds retested in dose-response had high values; type: functional; details: 9.37 µM
# T3 sequence (whole entry): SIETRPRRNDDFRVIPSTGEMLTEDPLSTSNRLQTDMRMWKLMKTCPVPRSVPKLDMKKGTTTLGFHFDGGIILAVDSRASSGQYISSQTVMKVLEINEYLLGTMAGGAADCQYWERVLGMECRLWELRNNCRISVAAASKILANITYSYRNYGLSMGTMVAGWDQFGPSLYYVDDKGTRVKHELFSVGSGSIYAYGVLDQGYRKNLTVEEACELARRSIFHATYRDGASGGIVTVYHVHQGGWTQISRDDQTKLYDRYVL
# Homo sapiens = organism: Homo sapiens; test: To identify inhibition of the IFN signalling (Jak-Stat) pathway via expression of an eGFP reporter gene under the control of an IFN-stimulated response element (ISRE) containing MxA promoter.; type: functional; details: 30 µM
# [7] = biological target: T4, Tyrosyl-tRNA synthetase, putative (Trypanosoma cruzi (strain CL Brener)) (UniProt Q4DSP6); test: Trypanosoma cruzi tyrosyl tRNA synthetase (TcYRS) _High Tyrosine SOP; type: functional; details: 30 µM; note: in the data most compounds retested in dose-response had high values
# T4 sequence (whole entry): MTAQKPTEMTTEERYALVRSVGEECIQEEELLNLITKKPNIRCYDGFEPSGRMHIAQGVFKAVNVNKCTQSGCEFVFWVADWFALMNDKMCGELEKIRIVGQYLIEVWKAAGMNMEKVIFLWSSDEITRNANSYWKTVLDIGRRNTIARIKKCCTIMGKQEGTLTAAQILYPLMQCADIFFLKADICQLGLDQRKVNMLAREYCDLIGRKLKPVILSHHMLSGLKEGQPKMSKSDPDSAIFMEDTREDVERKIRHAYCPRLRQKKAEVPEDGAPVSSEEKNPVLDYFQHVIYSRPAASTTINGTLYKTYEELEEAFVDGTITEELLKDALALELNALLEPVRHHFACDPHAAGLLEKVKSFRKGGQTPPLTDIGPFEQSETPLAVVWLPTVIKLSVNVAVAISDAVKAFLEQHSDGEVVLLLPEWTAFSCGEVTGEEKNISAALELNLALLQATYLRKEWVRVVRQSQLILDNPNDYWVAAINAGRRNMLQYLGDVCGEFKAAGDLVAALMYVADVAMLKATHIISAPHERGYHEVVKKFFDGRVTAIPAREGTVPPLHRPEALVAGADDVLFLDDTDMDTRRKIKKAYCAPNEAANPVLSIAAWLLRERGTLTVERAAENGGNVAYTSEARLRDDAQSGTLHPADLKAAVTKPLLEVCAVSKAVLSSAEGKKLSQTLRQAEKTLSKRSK
# [8] = biological target: T4, Tyrosyl-tRNA synthetase, putative (Trypanosoma cruzi (strain CL Brener)); test: Trypanosoma cruzi tyrosyl tRNA synthetase (TcYRS) SOP; type: functional; details: 30 µM
# [9] = biological target: Chromo domain-containing protein 1 (Saccharomyces cerevisiae (strain ATCC 204508 / S288c) (Baker's yeast)) (UniProt P32657); test: ScCHD-1 Enzyme Inhibition Assay; type: functional; details: 30 µM; note: in the data most compounds retested in dose-response had high values
# Chromo domain-containing protein 1 (Saccharomyces cerevisiae (strain ATCC 204508 / S288c) (Baker's yeast)), sequence (P32657 whole entry, the tested form may be a part): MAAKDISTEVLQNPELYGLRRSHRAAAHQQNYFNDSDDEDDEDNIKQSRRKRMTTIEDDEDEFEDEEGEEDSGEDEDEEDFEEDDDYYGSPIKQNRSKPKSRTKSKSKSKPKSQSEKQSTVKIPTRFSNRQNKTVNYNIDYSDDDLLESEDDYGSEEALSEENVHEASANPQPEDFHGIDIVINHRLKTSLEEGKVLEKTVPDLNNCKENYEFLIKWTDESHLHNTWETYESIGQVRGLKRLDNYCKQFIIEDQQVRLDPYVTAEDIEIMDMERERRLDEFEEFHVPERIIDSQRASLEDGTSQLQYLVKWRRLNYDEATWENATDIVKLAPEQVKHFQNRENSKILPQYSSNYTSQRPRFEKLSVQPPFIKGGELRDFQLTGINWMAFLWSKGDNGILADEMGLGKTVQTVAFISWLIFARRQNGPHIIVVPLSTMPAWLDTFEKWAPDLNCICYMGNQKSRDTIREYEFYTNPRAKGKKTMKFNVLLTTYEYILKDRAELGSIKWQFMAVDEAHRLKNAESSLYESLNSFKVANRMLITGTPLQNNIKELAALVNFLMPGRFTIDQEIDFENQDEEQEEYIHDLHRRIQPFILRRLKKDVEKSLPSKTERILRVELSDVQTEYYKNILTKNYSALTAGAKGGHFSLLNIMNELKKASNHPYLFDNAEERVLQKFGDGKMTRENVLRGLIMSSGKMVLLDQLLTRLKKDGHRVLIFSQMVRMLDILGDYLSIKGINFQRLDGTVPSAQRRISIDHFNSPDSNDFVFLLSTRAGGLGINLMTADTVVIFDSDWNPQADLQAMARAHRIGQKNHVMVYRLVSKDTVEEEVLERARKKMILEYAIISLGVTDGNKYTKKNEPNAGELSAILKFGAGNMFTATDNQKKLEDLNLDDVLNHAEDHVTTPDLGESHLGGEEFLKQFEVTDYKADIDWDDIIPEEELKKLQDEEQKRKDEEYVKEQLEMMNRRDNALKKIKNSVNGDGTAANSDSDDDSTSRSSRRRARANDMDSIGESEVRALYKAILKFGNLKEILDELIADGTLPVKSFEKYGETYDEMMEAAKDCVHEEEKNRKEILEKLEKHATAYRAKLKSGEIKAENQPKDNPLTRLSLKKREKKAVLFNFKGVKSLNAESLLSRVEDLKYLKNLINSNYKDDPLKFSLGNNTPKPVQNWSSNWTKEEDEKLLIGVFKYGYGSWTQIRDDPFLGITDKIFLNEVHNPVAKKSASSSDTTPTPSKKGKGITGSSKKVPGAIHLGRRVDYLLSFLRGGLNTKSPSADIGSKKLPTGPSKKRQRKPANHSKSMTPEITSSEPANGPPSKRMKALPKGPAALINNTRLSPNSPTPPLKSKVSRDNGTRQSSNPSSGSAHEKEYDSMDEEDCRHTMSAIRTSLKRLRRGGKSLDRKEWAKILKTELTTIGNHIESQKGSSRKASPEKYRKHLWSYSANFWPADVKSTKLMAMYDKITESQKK
# Protein translocase subunit SecA (Escherichia coli (strain K12)), sequence (P10408 whole entry): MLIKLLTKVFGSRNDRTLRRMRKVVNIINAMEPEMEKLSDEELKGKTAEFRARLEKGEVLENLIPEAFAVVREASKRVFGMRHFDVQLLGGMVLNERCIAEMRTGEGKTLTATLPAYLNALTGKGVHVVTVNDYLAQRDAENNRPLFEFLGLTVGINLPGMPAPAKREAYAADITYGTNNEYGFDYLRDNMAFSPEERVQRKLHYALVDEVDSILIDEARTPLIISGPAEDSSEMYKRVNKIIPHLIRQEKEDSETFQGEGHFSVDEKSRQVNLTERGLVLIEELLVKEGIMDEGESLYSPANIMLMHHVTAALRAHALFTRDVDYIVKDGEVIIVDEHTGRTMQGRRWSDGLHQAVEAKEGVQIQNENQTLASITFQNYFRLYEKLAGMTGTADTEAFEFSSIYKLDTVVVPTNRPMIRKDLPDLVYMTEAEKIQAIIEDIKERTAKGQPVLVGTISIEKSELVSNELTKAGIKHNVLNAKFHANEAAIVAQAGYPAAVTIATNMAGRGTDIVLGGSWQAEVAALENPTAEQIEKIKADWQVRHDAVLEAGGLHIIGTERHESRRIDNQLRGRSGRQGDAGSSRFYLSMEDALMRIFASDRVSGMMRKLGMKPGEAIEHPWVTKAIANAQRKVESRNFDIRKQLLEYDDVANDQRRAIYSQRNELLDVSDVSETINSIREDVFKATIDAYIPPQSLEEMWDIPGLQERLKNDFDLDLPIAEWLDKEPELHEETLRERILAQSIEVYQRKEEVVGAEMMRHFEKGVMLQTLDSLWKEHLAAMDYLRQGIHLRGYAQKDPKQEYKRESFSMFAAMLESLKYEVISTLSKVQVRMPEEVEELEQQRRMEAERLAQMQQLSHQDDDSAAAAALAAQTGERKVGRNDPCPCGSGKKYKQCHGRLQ
SMILES,Percent Effect [1] [%],Percent Effect [2] [%],Percent Effect [3] [%],Percent Effect [4] [%],Percent Effect (Trypanosoma cruzi) [%],Percent Effect [5] [%],Percent Effect [6] [%],Percent Effect (Homo sapiens) [%],Percent Effect [7] [%],Percent Effect [8] [%],Percent Effect [9] [%]
Cc1ccc(N2CCCC(NCc3ccncc3)C2)nn1 (stereo not given),-2.1,11.4,-4.43,-7.21,0.718,-3.23,26.8,-2.46,0,2.53,-31.9
CC(=O)N1CCC(c2nccnc2Oc2ccccc2)CC1,-6.13,4.05,4.17,-0.964,-6.32,-3.02,4.06,13.5,2.15,1.3,11.4
c1ccc2sc(CN3CCCC3c3noc(C4CC4)n3)nc2c1 (stereo not given),-2.02,-13.5,-1.08,-2.6,-2.88,0.185,0,9.41,8.91,23.2,6.83
CCOc1ccc(N2CCCN=C2NC(=O)c2ccccc2C)cc1,-3.08,7.79,-2.01,4.38,-0.0983,-5.52,9.98,-13.7,6.45,16.1,106
CN(C)C(=O)CN1CCCCC1c1nc(N)ncc1-c1ccccc1 (stereo not given),-1.46,2.67,10.4,1.52,-2.95,2.1,2.56,-0.722,4.25,6.41,-5.48
COc1ncccc1NC(=O)N1CCC(CN2CCOCC2)CC1,2.03,2.67,-10.3,11.1,5.55,17.7,7.15,-13.1,2.73,6.17,0.459
Cc1nn(CC(C)C)c(N(C)C)c1CNCc1cccnc1N(C)C,-4.49,5.41,-8.59,3.17,-9.34,-6.41,7.75,6.14,1.48,3.7,-5.66
Cc1nc(C)n(C2CCCN(C(=O)c3ccc4c(c3)COC4)C2)n1 (stereo not given),-2.83,13.5,-5.96,7.05,7.15,2.4,-4.67,6.78,2.97,11,0.576
Cc1cc(CN(C)C(=O)c2cc3c([nH]c2=O)CCCC3=O)no1,-5.46,5.41,-1.63,-1.13,-7.52,5.73,-5.57,18,0.99,6.1,-0.0983
CN(C)C(=O)Cc1ccc(NC(=O)NC2CCCCC2)cc1,-1.35,-5.41,-1.19,3.35,6.56,-2.86,16,11,1.59,7.32,-0.0586
